From PubChem BioAssay (NCI) come the findings set out here.

Some test systems named below: MOLT-4 leukemia; SR leukemia; OVCAR-8 ovarian; OVCAR-5 ovarian; OVCAR-4 ovarian; SK-OV-3 ovarian; IGROV1 ovarian; OVCAR-3 ovarian; HS 578T breast; NCI/ADR-RES ovarian; T-47D breast; BT-549 breast; MDA-MB-435 melanoma; SW-620 colon; HCT-116 colon; HCC-2998 colon; KM12 colon; RPMI-8226 leukemia; MCF7 breast.
Holding throughout (assay): NCI-60 one-dose screen, 48 h (100 = growth as untreated, 0 = no growth, -100 = all killed)
Conditions in all cases: 10 µM unless noted

The structures appear in SMILES notation. Values joined by “and” are separate entries in the source; they are usually repeats but may differ in a detail not shown here. Identical values can stand only once. The panel holds about 83,000 compounds, 20% with a hit somewhere; the sample as a whole holds those more often.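 Method: cells in 96-well plates; compound added at one concentration; 48 h incubation; percent growth measured; values under 10 scored active.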 A number with no mark means an inactive call. Active and inactive are the calls of the source.

For the compound `O=C(NC(Cl)=C(Cl)Cl)P(=O)(c1ccccc1)c1ccccc1`, the growth in the experiment on MOLT-4 leukemia is 87.1%; with SR leukemia, 88.3%; in the experiment with OVCAR-8 ovarian, 126%; with OVCAR-5 ovarian, 105%; with OVCAR-4 ovarian, 101%; in the experiment with SK-OV-3 ovarian, 107%. Moreover, the growth in the experiment with IGROV1 ovarian is 95%; in the experiment on OVCAR-3 ovarian it was 115%; in the experiment on HS 578T breast it was 113%; in the experiment with NCI/ADR-RES ovarian, 107%; with T-47D breast, 105%; in the experiment on BT-549 breast it was 109%. Moreover, the growth is 92% in the experiment with MDA-MB-435 melanoma; 112% with SW-620 colon; 106% with HCT-116 colon; 114% in the experiment with HCC-2998 colon; 106% in the experiment on KM12 colon.
Regarding `COc1c(O)cc2c(c1OC)-c1ccc(SC)c(=O)cc1C(NC(C)=O)CC2` (centres undefined), the growth is 9.41% (active) in the experiment on MOLT-4 leukemia; 5.8% (active) in the experiment on SR leukemia; 0.467% (active) in the experiment on RPMI-8226 leukemia; 41.9% with OVCAR-5 ovarian; 16.8% in the experiment on OVCAR-4 ovarian; 35.2% with SK-OV-3 ovarian. The growth in the experiment with IGROV1 ovarian was -44.2% (active); with OVCAR-3 ovarian, -34.3% (active); in the experiment with HS 578T breast it was 16%; in the experiment on NCI/ADR-RES ovarian it was -1.28% (active); in the experiment on T-47D breast, 81.9%; in the experiment with BT-549 breast it was -9.83% (active). Besides, the growth is -47.2% (active) in the experiment on MDA-MB-435 melanoma; 22.9% in the experiment with SW-620 colon; 13.3% in the experiment on MCF7 breast; 4.98% (active) in the experiment on HCT-116 colon; -21.5% (active) with HCC-2998 colon; -41.1% (active) with KM12 colon.
`C/C=C(/C)C(=O)O[C@H]1CC[C@@]2(C)[C@@H]3CC[C@H]4[C@]5(O)C[C@H](O)[C@@]6(O)[C@@H](CN7C[C@@H](C)CC[C@H]7[C@@]6(C)O)[C@]5(O)C[C@@]42O[C@@]13O`: the growth is 112% with MOLT-4 leukemia; 97.4% with SR leukemia; 113% in the experiment on RPMI-8226 leukemia; 91.9% with OVCAR-8 ovarian; 102% in the experiment on OVCAR-4 ovarian; 118% with SK-OV-3 ovarian. For the same compound, the growth is 49.3% in the experiment with IGROV1 ovarian; 120% in the experiment on OVCAR-3 ovarian; 116% with HS 578T breast; 111% in the experiment with NCI/ADR-RES ovarian; 118% in the experiment with T-47D breast; 108% in the experiment with MDA-MB-435 melanoma. For the same compound, the growth was 111% in the experiment on SW-620 colon; 98.3% with MCF7 breast; 47.5% with HCT-116 colon; 137% in the experiment on HCC-2998 colon; 122% in the experiment with KM12 colon.
With `O=S1(=O)OCCO1`, the growth in the experiment with MOLT-4 leukemia is 114%; with RPMI-8226 leukemia, 104%; with OVCAR-8 ovarian, 102%; in the experiment with OVCAR-5 ovarian it was 96.3%; in the experiment on OVCAR-4 ovarian, 99.4%; in the experiment on SK-OV-3 ovarian, 117%. Further, the growth is 106% in the experiment on IGROV1 ovarian; 106% with OVCAR-3 ovarian; 95.1% with HS 578T breast; 99.7% in the experiment with NCI/ADR-RES ovarian; 117% in the experiment on BT-549 breast; 98.2% with MDA-MB-435 melanoma. Besides, the growth is 101% in the experiment with SW-620 colon, 98.8% in the experiment on MCF7 breast, 102% in the experiment with HCT-116 colon and 99.2% in the experiment on KM12 colon.
For the compound `Cc1ccc(C(=O)O[C@H](C(=O)O)[C@H](OC(=O)c2ccc(C)cc2)C(=O)O)cc1`, the growth was 90.9% with MOLT-4 leukemia; 106% with RPMI-8226 leukemia; 98.8% with OVCAR-8 ovarian; 114% in the experiment with OVCAR-5 ovarian; 103% in the experiment with OVCAR-4 ovarian; 96.9% in the experiment with SK-OV-3 ovarian. Besides, the growth in the experiment on IGROV1 ovarian is 103%; in the experiment on OVCAR-3 ovarian, 111%; in the experiment on HS 578T breast, 128%; in the experiment with NCI/ADR-RES ovarian, 99.1%; in the experiment on BT-549 breast it was 101%; with MDA-MB-435 melanoma it was 104%. Further, the growth in the experiment with SW-620 colon was 105%; with MCF7 breast it was 105%; with HCT-116 colon, 103%; in the experiment with HCC-2998 colon, 111%; with KM12 colon, 112%.
Regarding `CC1=CC(=O)CCC12CCOC2=O` (centres undefined), the growth was 107% in the experiment with MOLT-4 leukemia; 88.3% in the experiment with RPMI-8226 leukemia; 100% with OVCAR-8 ovarian; 96.7% in the experiment with OVCAR-5 ovarian; 93.8% in the experiment with OVCAR-4 ovarian; 101% in the experiment on SK-OV-3 ovarian. The growth with IGROV1 ovarian is 108%; in the experiment on OVCAR-3 ovarian, 106%; in the experiment on HS 578T breast it was 88.4%; in the experiment with NCI/ADR-RES ovarian, 94.7%; in the experiment on BT-549 breast, 90.5%; in the experiment with MDA-MB-435 melanoma it was 95.5%. In addition, the growth in the experiment with SW-620 colon is 98.6%; in the experiment on HCT-116 colon, 102%; with HCC-2998 colon, 102%; with KM12 colon, 104%.
Take `O=C1NC(=O)C(=C/C=C/c2ccccc2)C(=O)N1`: the growth in the experiment on MOLT-4 leukemia was 4.09% (active); in the experiment on RPMI-8226 leukemia, -20.4% (active); with OVCAR-8 ovarian, -3.62% (active); in the experiment with OVCAR-5 ovarian, 37%; in the experiment with OVCAR-4 ovarian, 26.8%; with SK-OV-3 ovarian, 62.9%. Also, the growth is 7.61% (active) in the experiment on IGROV1 ovarian; 11.8% in the experiment with OVCAR-3 ovarian; 39.4% with HS 578T breast; -29.1% (active) in the experiment with NCI/ADR-RES ovarian; 32.2% in the experiment with T-47D breast; 36.6% in the experiment on BT-549 breast. Further, the growth is 3.9% (active) in the experiment with MDA-MB-435 melanoma; -76.4% (active) in the experiment with SW-620 colon; 14.2% in the experiment with MCF7 breast; -78.5% (active) with HCT-116 colon; -40.1% (active) in the experiment on KM12 colon.
Consider `CCC1CCC(=O)O1` (centres undefined), for which the growth with MOLT-4 leukemia is 98.3% and 116%; in the experiment on RPMI-8226 leukemia, 104% and 114%; in the experiment with OVCAR-8 ovarian it was 109% and 118%; in the experiment on OVCAR-5 ovarian, 106% and 111%; in the experiment with OVCAR-4 ovarian, 96.6% and 112%; in the experiment with SK-OV-3 ovarian, 95.2% and 119%. The growth in the experiment on IGROV1 ovarian is 105% and 110%; in the experiment with OVCAR-3 ovarian, 108% and 110%; with HS 578T breast it was 106% and 108%; with NCI/ADR-RES ovarian, 112% and 124%; with T-47D breast it was 93.5% and 118%; with BT-549 breast, 116% and 129%. For the same compound, the growth in the experiment on MDA-MB-435 melanoma is 109%; in the experiment on SW-620 colon, 111% and 106%; with MCF7 breast, 90.5% and 105%; in the experiment on HCT-116 colon it was 106% and 107%; in the experiment on HCC-2998 colon, 109%; in the experiment on KM12 colon, 99.7% and 108%.
Turning to `CC/C(=C(\c1ccc(OCCN2CCOCC2)cc1)c1ccc(OC(=O)Cc2ccccc2)cc1)c1ccc(Cl)cc1`, the growth is 95.6% with SR leukemia; 98.8% in the experiment with RPMI-8226 leukemia; 107% in the experiment on OVCAR-8 ovarian; 104% with OVCAR-5 ovarian; 120% in the experiment with OVCAR-4 ovarian; 111% in the experiment on SK-OV-3 ovarian. Also, the growth was 106% in the experiment with IGROV1 ovarian; 102% with OVCAR-3 ovarian; 96.6% in the experiment on HS 578T breast; 105% with NCI/ADR-RES ovarian; 63.5% in the experiment with T-47D breast; 104% in the experiment with BT-549 breast. In addition, the growth is 107% in the experiment on MDA-MB-435 melanoma; 99.9% in the experiment on SW-620 colon; 75.8% in the experiment on MCF7 breast; 97.3% in the experiment on HCT-116 colon; 106% in the experiment with HCC-2998 colon; 101% with KM12 colon.
